# Test results taken from paper PMC11062922 (Nature Chemical Biology, 2023).
# Read-outs that look alike come from different tables or passages of the source.
# Assays:
# Design in all cases: species or system human, MV4-11 + K-562 + COLO205 + SK-N-BE2 + OVCAR-8
# CSNK1D = conditions: read-out: apparent Kd, n = 1
# CSNK1E = conditions: read-out: apparent Kd, n = 1
# MAPK10 = conditions: read-out: apparent Kd, compound concentrations: 100 nM and 1000 nM (sheet 'Samples'), n = 1
# MAPK11 = conditions: read-out: apparent Kd; compound concentrations: 100 nM and 1000 nM (sheet 'Samples'), CATDS: 0.18420027460355101; n = 1
# MAPK14 = conditions: read-out: apparent Kd, n = 1
# MAPK9 = conditions: read-out: apparent Kd, compound concentrations: 100 nM and 1000 nM (sheet 'Samples'), n = 1
# MAPKAPK2 = conditions: read-out: apparent Kd, n = 1
# NLK = conditions: read-out: apparent Kd, compound concentrations: 100 nM and 1000 nM (sheet 'Samples'), n = 1
# PRKD2 = conditions: read-out: apparent Kd; compound concentrations: 100 nM and 1000 nM (sheet 'Samples'), CATDS: 5.9855757256393E-2; n = 1
# PRKD3 = conditions: read-out: apparent Kd; compound concentrations: 100 nM and 1000 nM (sheet 'Samples'), CATDS: 5.6713144719272697E-2; n = 1
# RIPK2 = conditions: read-out: apparent Kd, compound concentrations: 100 nM and 1000 nM (sheet 'Samples'), n = 1
# CSNK1A1 = conditions: read-out: apparent Kd; compound concentrations: 100 nM and 1000 nM (sheet 'Samples'), CATDS: 0.128304526213217; n = 1
# COX5A = conditions: read-out: apparent Kd; compound concentrations: 100 nM and 1000 nM (sheet 'Samples'), CATDS: 5.4646770087593201E-2; n = 1
# DDR1 = conditions: read-out: apparent Kd; compound concentrations: 100 nM and 1000 nM (sheet 'Samples'), CATDS: 8.5854125332601505E-2; n = 1
# DDR2 = conditions: read-out: apparent Kd; compound concentrations: 100 nM and 1000 nM (sheet 'Samples'), CATDS: 5.1047862039129102E-2; n = 1
# DYRK1A = conditions: read-out: apparent Kd; compound concentrations: 100 nM and 1000 nM (sheet 'Samples'), CATDS: 4.6782776774364397E-2; n = 1
# ILK = conditions: read-out: apparent Kd, compound concentrations: 100 nM and 1000 nM (sheet 'Samples'), n = 1
# JAK2 = conditions: read-out: apparent Kd; compound concentrations: 100 nM and 1000 nM (sheet 'Samples'), CATDS: 0.29618992494589602; n = 1
# MAPK8 = conditions: read-out: apparent Kd; compound concentrations: 100 nM and 1000 nM (sheet 'Samples'), CATDS: 5.7180888411163297E-2; n = 1
# CLK4 = conditions: read-out: apparent Kd; compound concentrations: 100 nM and 1000 nM (sheet 'Samples'), CATDS: 0.240063768784822; n = 1
# IRAK3 = conditions: read-out: apparent Kd; compound concentrations: 100 nM and 1000 nM (sheet 'Samples'), CATDS: 0.257263100547858; n = 1
# RET = conditions: read-out: apparent Kd; compound concentrations: 100 nM and 1000 nM (sheet 'Samples'), CATDS: 0.29305960370360601; n = 1
# [1] = compound concentrations:100 nM and 1000 nM (sheet 'Samples')
compound,measurement,setting,value
C[C@H](O)CNc1cc(-c2[nH]c3cccnc3c2-c2ccc(F)cc2)ccn1.Cl [RO3206145-001],potency estimated from few doses,"CSNK1D; compound concentrations: 100 nM and 1000 nM (sheet 'Samples'), CATDS: 0.227277196740168",36.6 nM
same,potency estimated from few doses,"CSNK1E; compound concentrations: 100 nM and 1000 nM (sheet 'Samples'), CATDS: 0.13101963616975801",99 nM
same,potency estimated from few doses,MAPK10; CATDS: 6.3561216633857096E-2,1000 nM
same,potency estimated from few doses,MAPK11,51.5 nM
same,potency estimated from few doses,"MAPK14; compound concentrations: 100 nM and 1000 nM (sheet 'Samples'), CATDS: 0.188780888737105",49.4 nM
same,potency estimated from few doses,MAPK9; CATDS: 9.6618855435108605E-2,211 nM
same,potency estimated from few doses,"MAPKAPK2; compound concentrations: 100 nM and 1000 nM (sheet 'Samples'), CATDS: 0.128658474948743",103 nM
same,potency estimated from few doses,NLK; CATDS: 5.8542673875263601E-2,1550 nM
same,potency estimated from few doses,PRKD2,1370 nM
same,potency estimated from few doses,PRKD3,1880 nM
same,potency estimated from few doses,RIPK2; CATDS: 7.7128877949965702E-2,441 nM
Fc1ccc(-c2ncn(CCCNCc3ccccc3)c2-c2ccncc2)cc1 [SB-210486],potency estimated from few doses,CSNK1A1,1360 nM
same,potency estimated from few doses,"CSNK1D; compound concentrations: 100 nM and 1000 nM (sheet 'Samples'), CATDS: 0.26868989903925999",280 nM
same,potency estimated from few doses,"CSNK1E; compound concentrations: 100 nM and 1000 nM (sheet 'Samples'), CATDS: 0.162916255761588",716 nM
same,potency estimated from few doses,"MAPK14; compound concentrations: 100 nM and 1000 nM (sheet 'Samples'), CATDS: 0.19130895998185199",509 nM
same,potency estimated from few doses,MAPK9; CATDS: 0.114122400306413,2070 nM
same,potency estimated from few doses,"MAPKAPK2; compound concentrations: 100 nM and 1000 nM (sheet 'Samples'), CATDS: 0.22954264686774201",363 nM
Fc1ccc(-c2ncn(C3CCNCC3)c2-c2ccnc(Oc3ccc(-c4ccccc4)cc3)n2)cc1 [SB-245391],potency estimated from few doses,CSNK1D; [1],486 nM
same,potency estimated from few doses,CSNK1E; [1],1840 nM
same,potency estimated from few doses,MAPK14; [1],424 nM
same,potency estimated from few doses,MAPKAPK2; [1],116 nM
Fc1ccc(-c2ncn(CCCN3CCOCC3)c2-c2ccncc2)cc1 [SB-210313],potency estimated from few doses,"CSNK1D; compound concentrations: 100 nM and 1000 nM (sheet 'Samples'), CATDS: 0.19836678982407999",1230 nM
same,potency estimated from few doses,"CSNK1E; compound concentrations: 100 nM and 1000 nM (sheet 'Samples'), CATDS: 0.16080040098047499",2020 nM
same,potency estimated from few doses,MAPK10; CATDS: 0.188105641093985,1380 nM
same,potency estimated from few doses,"MAPK14; compound concentrations: 100 nM and 1000 nM (sheet 'Samples'), CATDS: 0.26893269490410898",706 nM
same,potency estimated from few doses,MAPK9; CATDS: 0.212522711291111,1070 nM
Clc1ccc(-c2nn3ncccc3c2-c2ccnc(Nc3ccc4c(c3)OCCO4)n2)cc1 [GW829116X],potency estimated from few doses,COX5A,1390 nM
same,potency estimated from few doses,"CSNK1D; compound concentrations: 100 nM and 1000 nM (sheet 'Samples'), CATDS: 7.5632586412137201E-2",637 nM
same,potency estimated from few doses,"CSNK1E; compound concentrations: 100 nM and 1000 nM (sheet 'Samples'), CATDS: 5.2875216757628997E-2",1530 nM
same,potency estimated from few doses,DDR1,495 nM
same,potency estimated from few doses,DDR2,1710 nM
same,potency estimated from few doses,DYRK1A,2320 nM
same,potency estimated from few doses,ILK; CATDS: 4.86206826406465E-2,2010 nM
same,potency estimated from few doses,JAK2,72.6 nM
same,potency estimated from few doses,MAPK10; CATDS: 6.7537775874855099E-2,815 nM
same,potency estimated from few doses,"MAPK14; compound concentrations: 100 nM and 1000 nM (sheet 'Samples'), CATDS: 7.0110586320851001E-2",749 nM
same,potency estimated from few doses,MAPK8,1230 nM
same,potency estimated from few doses,MAPK9; CATDS: 0.15745137005687401,177 nM
same,potency estimated from few doses,"MAPKAPK2; compound concentrations: 100 nM and 1000 nM (sheet 'Samples'), CATDS: 6.45632126081358E-2",904 nM
same,potency estimated from few doses,NLK; CATDS: 6.2213467797214997E-2,988 nM
same,potency estimated from few doses,RIPK2; CATDS: 7.3862527968221903E-2,670 nM
COc1cc(/C=N/Nc2ncnc3c2cnn3C(C)C)ccc1O [GW644007X],potency estimated from few doses,CLK4,1750 nM
same,potency estimated from few doses,ILK; CATDS: 0.22050260792915999,2110 nM
same,potency estimated from few doses,IRAK3,1520 nM
same,potency estimated from few doses,RET,1190 nM
